Screens deposited in PubChem BioAssay by several laboratories.
Rows were chosen to be rich in hits. Some 0.44% of all compounds tested hit in one or more screens of this group.
GASC-1 inh = blocks human GASC-1 demethylase activity | Q9H3R0 | GST-JMJD2C(1-420) H3K9me3 demethylation, DELFIA europium | actives 0.069% (n = 330,000) | inhibition, % at 2.35 µM;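 active = more than half of a compound's replicate wells show inhibition beyond 50%, single wells judged on their own value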;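 note: signal counts dimethyl H3K9 product captured on neutravidin plate; 0% = median of DMSO wells and 100% = 0.3 times that DMSO median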
VLA-4 inh = inhibition in a human VLA-4 binding assay; P13612; VLA-4 expressing cells, ligand binding flow cytometry; inhibition, % (about 7 µM as worked out from the volumes in the protocol); actives 0.2% (n = 330,000); AID 2557; in the data active = inhibition above about 50%
PolyA inh = blocks polyadenylation in yeast reporter cells | S. cerevisiae SKY197-pL101 polyadenylation reporter, beta-gal luminescence; efflux-impaired pdr1/pdr3 knockout yeast; score 100 = 6 SD above DMSO | actives 0.02% (n = 300,000) | activity score, % at 12 µM;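 active = lowest replicate activity score at least 50, where 100 means six control SD above control mean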;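 note: yeast exposed to compound for 9 h at 30 °C; higher score means more reporter readthrough which indicates perturbed polyadenylation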
ABCB6 inh 2 = inhibitors of human ABC transporter ABCB6 | fluorescence ratio to DMSO, % at 10 µM | K562-ABCB6 porphyrin accumulation, flow cytometry, 1 h; hits give low values | actives 0.19% (n = 360,000) | Q9NP58;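 active = fluorescence ratio to DMSO below 75%, the collection mean minus 3 SD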;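 note: signal is porphyrin accumulated inside mitochondria; 100% equals median channel fluorescence of DMSO control wells; lower ratio means ABCB6 inhibition with less porphyrin fluorescence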
VLA-4 allo CP = confirmation of allosteric modulators of human VLA-4 integrin; inhibition, % at 6.7 µM; AID 2813; actives 2% (n = 1,300); U937 cells, HUTS-21 LIBS mAb binding, flow cytometry; LDV ligand present at threefold Kd; shares compounds with VLA-4 inh; in the data active = inhibition above about 40%;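 note: 0% = ligand without compound and 100% = no ligand background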
* marks the source's active call; other numbers are inactive results; i = inactive; ? = inconclusive; / = no result shown; ! = not active in a repeat.

SMILES | GASC-1 inh | VLA-4 inh | PolyA inh | ABCB6 inh 2 | VLA-4 allo CP
COC(=O)c1ccc(S(=O)(=O)N2CCCCC2)o1 | 3 | 9 | 7 | 101 | /
COC(=O)c1ccncc1C(=O)Nc1ccc(Oc2ncc(C(F)(F)F)cc2Cl)cc1 | -3 | 50* | -5 | 95 | -19
COc1ccccc1NC(=O)C1CCN(S(=O)(=O)c2ccc3c(c2)CC(C)N3C(C)=O)CC1 (stereo not drawn) | 0 | 0 | -3 | 101 | /
CCCCN(C)C(=O)C(Cc1ccccc1)NS(=O)(=O)c1ccc2c(c1)CCC(=O)N2 (stereo not drawn) | 4 | 54* | -11 | 103 | -2
COc1cccc(-n2c(Cc3cc(=O)[nH]c(=O)[nH]3)nnc2SCC(=O)N2CCCCCC2)c1 | -7 | -5 | / | 104 | 9
CC(=O)c1cn(CC(=O)Nc2ccccc2F)c2ccccc12 | -5 | 24 | 7 | 94 | /
CN(C)CCOc1ccc(-c2c(-c3ccccc3)sc3ccccc23)cc1 | 30 | 70* | / | 92 | 30
CCNC(=O)COC(=O)c1cc(S(=O)(=O)N2CCCc3ccccc32)ccc1Cl | 6 | 7 | 5 | 92 | -3
CC(C)(C)S(=O)(=O)c1cnc2c(-c3ccc(Cl)cc3)cnn2c1N | 21 | 17 | 22 | 102 | /
COc1ccc(N(CC(=O)Nc2cc(Cl)ccc2OC)S(=O)(=O)c2c(C)[nH]c(=O)[nH]c2=O)cc1 | -3 | 0 | -2 | 92 | -5
CC[C@@H]1C=C(C(=O)O)[C@H](c2ccc(C)cc2)N1S(=O)(=O)c1ccc(C)cc1 | 38 | 36 | / | 96 | 0
CC(C(=O)NCC1CCCCC1)N1CCc2ccccc2C1 (stereo not drawn) | 2 | 7 | -11 | 99 | /
CN(C)c1ccc(/C=N\NC(=O)c2cccc3cc[nH]c23)cc1 | -6 | 13 | 2 | 101 | /
COc1ccc(N(CC(=O)Nc2cc(C)ccc2C)S(=O)(=O)c2c(C)[nH]c(=O)[nH]c2=O)cc1 | 23 | -4 | -16 | 100 | -1
CCOC(=O)c1oc2ccccc2c1NC(=O)c1ccc2c(c1)OCO2 | ? | 1 | -11 | 111 | /
CN(C)c1nc(N(C)C)nc(N(C)C)n1 | -9 | -13 | -6 | 100 | /
CC1(C(=O)NS(=O)(=O)c2cccc(C#N)c2)CCN1C(=O)c1cccc2ccccc12 (stereo not drawn) | / | / | / | 100 | /
COc1ccc(C(=O)NCc2cccnc2)cc1C(=O)NCc1cccnc1 | / | 56* | / | 98 | -1
Cc1cccc(N(CC(=O)N/N=C/c2cc([N+](=O)[O-])ccc2Cl)S(C)(=O)=O)c1C | -5 | 8 | -6 | 112 | /
Cc1ccc(S(=O)(=O)N2[C@@H](c3ccc(C(C)(C)C)cc3)C(C(=O)O)=CC[C@H]2c2cccs2)cc1 | / | 60* | / | 96 | 2
COc1ccc(N2CSC3=C(C#N)C(c4cc(OC)c(OC)cc4OC)CC(=O)N3C2)c(OC)c1 (stereo not drawn) | 2 | -4 | 2 | 102 | /
O=C(OCC(=O)N1CCCCCC1)c1ccc[nH]c1=O | 1 | 3 | / | 102 | /
CC1Cn2c(nnc2-c2cc3ccccc3cc2O)S1 (stereo not drawn) | -14 | -8 | -18 | 99 | /
O=C(NCCNc1ccc([N+](=O)[O-])cc1C(F)(F)F)c1cccc(F)c1 | -2 | 7 | 0 | 93 | /
N#C/C(=N\Nc1ccc(Cl)cc1)C(=N)N1CCCCCC1 | -7 | -14 | -10 | 97 | /
SMILES | GASC-1 inh | VLA-4 inh | PolyA inh | ABCB6 inh 2 | VLA-4 allo CP
CCc1cccc(C)c1NC(=O)C1CCN(C(=O)c2ccc([N+](=O)[O-])cc2)CC1 | -9 | 56* | -6 | 103 | 1
O=C(COc1ccccc1)N1CCCCCCC1 | 26 | -2 | 13 | 98 | /
COc1ccc(C2=Nn3c(nnc3-c3ccc(OC)cc3)SC2)cc1 | 8 | 54* | 4 | 101 | 33
CN(C)S(=O)(=O)c1cccc(C(=O)OCC(=O)Nc2ccccc2OC(F)F)c1 | -19 | 8 | 6 | 143 | /
CC(C)(C)c1ccc(NS(=O)(=O)c2ccc(N)cc2)cc1 | -1 | 0 | -1 | 94 | 4
COc1ccc(Cl)cc1NC(=O)CN(C)C(=O)Cn1c(=O)oc2ccccc21 | 13 | -17 | -9 | 98 | -2
CCOC(=O)C1=C[C@@H](C(C)(C)C)N(S(=O)(=O)c2ccc(C)cc2)[C@H]1c1ccccc1 | / | / | / | 87 | /
COc1ccc(-c2cc(C(F)(F)F)c(C#N)c(SCC(=O)O)n2)cc1 | -2 | 1 | -5 | 97 | /
Cc1ccc(NC(=O)C2CCN(C(=O)c3ccc(F)cc3)CC2)nc1 | 0 | 1 | 0 | 96 | -2
COC(=O)c1ccc(NC(=O)C2CC(=O)N(c3cc(C)ccc3C)C2)cc1 (stereo not drawn) | 3 | 11 | 19 | 99 | /
CC[C@@H]1C=C(C(=O)O)[C@H](c2ccc(OC)c(OC)c2)N1S(=O)(=O)c1ccc(C)cc1 | 30 | 28 | / | 104 | 1
Cc1ccc(S(=O)(=O)NCCC(=O)NCCOc2ccccc2)cc1 | / | / | / | 99 | /
CN1C(=O)Cc2cc(S(=O)(=O)Nc3ccc(N4CCOCC4)cc3)ccc21 | 1 | 11 | -2 | 97 | 4
COC(=O)c1ccc(N2CCC(c3cc(-c4ccc(OC)cc4)n[nH]3)CC2)c([N+](=O)[O-])c1 | -18 | 18 | 9 | 92 | /
CC(C)c1ccc(NC(=O)C(c2ccccc2)N2CC(=O)Nc3ccccc32)cc1 (stereo not drawn) | -9 | 72* | -7 | 95 | 3
O=C(NC(NC(=S)Nc1cc(Cl)ccc1Cl)C(Cl)(Cl)Cl)c1ccco1 (stereo not drawn) | 0 | -13 | -8 | 103 | /
COc1ccc(CC(=O)Nc2ccc(OC(C)=O)cc2C(=O)O)cc1 | 15 | 11 | -6 | 94 | /
CCOC(=O)[C@H]1[C@H]2COc3cc(OC)ccc3[C@@H]2N2C(=O)N(c3cccc(F)c3)C(=O)[C@@]12C | 0 | 24 | / | 99 | /
COc1ccc2[nH]c(S(=O)Cc3ncc(C)c(OC)c3C)nc2c1 (stereo not drawn) | -40 | 54*! | -5 | 98 | -6
O=C(c1ccc(NC2=NC3CS(=O)(=O)CC3S2)cc1)N1CCN(c2ccccc2F)CC1 (stereo not drawn) | -5 | 7 | 14 | 98 | /
COc1ccc(NC(=O)C2CCN(C(=O)c3ccccc3)CC2)c(OC)c1 | 4 | 33 | / | 99 | 4
Cc1nn(-c2ccccc2)c(Cl)c1/C=N/NC(=O)c1ccn[nH]1 | -2 | 3 | -1 | 100 | /
CCOC(=O)CN1C(=O)Nc2ccc(Br)cc2C1c1ccccc1 (stereo not drawn) | -37 | i | 8 | 92 | /
CC1=NN(C(=O)CSCc2ccccc2)C(O)(c2ccccc2)C1 (stereo not drawn) | 3 | 0 | -20 | 97 | /
